Only some compounds are listed: those with a hit (about 4.6% of all), similar ones and a draw of the others.
Tau fibril FP: tau fibrillization inhibition (FP); P10636; K18 P301L tau heparin fibrillization, Alexa594 FP, 6 h; Potency, µM (top dose mostly 57.7 µM), actives largely listed as inhibitors; 0.39% of 280,000 active; AID 1468; note: nearly all actives have a fitted effect of over 55% in size
Target sequence (P10636 561-689 P618L limits assumed): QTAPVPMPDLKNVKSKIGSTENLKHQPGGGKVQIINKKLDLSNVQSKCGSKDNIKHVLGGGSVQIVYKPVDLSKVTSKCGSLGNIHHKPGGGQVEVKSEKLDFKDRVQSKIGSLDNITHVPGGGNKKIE
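Recombinant K18 P301L […], labeled with Alexa 594 at 0.24 uM over 15 uM unlabeled; heparin inducer 20 uM final; 37 C, 6 hr; FP endpoint.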
TRb-SRC2 inh: disrupts binding of human TR beta to SRC2. TRbeta-SRC2 peptide binding, fluorescence polarization; receptor liganded with 1 µM T3. Potency, µM (series often up to 106 µM), usual class: inhibitors. 0.065% of 280,000 active. AID 1469; note: nearly all actives have a fitted effect of over 50% in size
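Assay buffer: 20 mM Tris-HCl, 100 mM NaCl, 10% glycerol, 1 mM EDTA, 0.01% NP-40, 1 mM DTT, 1 uM T3, 5% DMSO; TRb LBD 0.6 uM, Texas Red SRC2 20 nM; FP after 5 hr.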
TexasRed fluor: alters Texas Red total fluorescence, flagging assay interference | AID 1479 | Potency, µM (doses to about 106 µM) | TRb/SRC2 Texas Red total fluorescence interference | 0.29% of 280,000 active; active = well fitted curve in either direction with a large enough effect; inconclusive = small, poorly fitted or top-dose-only effect
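Human TRb ligand-binding domain at 0.6 uM with 20 nM Texas Red SRC2 peptide in Tris buffer containing 1 uM T3 and 5% DMSO, incubated with compound 5 h at ambient temperature. Total fluorescence (555/632 nm) calculated as parallel + 2 × perpendicular.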
PNC assembly inh: perinucleolar compartment assembly inhibition; PC3M PTB-GFP, PNC prevalence imaging, 16 h; active compounds read low; activity change (PNC), negative = inhibition, % at 10 µM; 3.1% of 140,000 active;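 active = readout at or below -70, meaning at least 70% loss of cells showing the perinucleolar compartment, a nuclear body marking cancer cells; inconclusive = readout between -30 and a set limit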
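Read-out is percentage of cells bearing a perinucleolar compartment, from automated 20x imaging of fixed, Hoechst-stained PC3M PTB-GFP cells. Cells were seeded 4 h, then exposed 16 h to compound (23 nl of library stock) in duplicate plates.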
Tau ThT inhib: tau fibrillization inhibition (ThT binding). Potency, µM (highest dose often 57.4 µM), most hits filed as inhibitors. recombinant tau K18 P301L, heparin-induced fibrillization, ThT fluorescence. 2.1% of 270,000 active; note: nearly all actives have a fitted effect of over 55% in size
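Using a mix of unlabeled (15 uM) and Alexa 594-labeled (0.24 uM) tau K18 P301L, heparin-triggered fibrillization over 6 hr at 37 C was scored by ThT fluorescence.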
Tau fluor cs: counter-screen for tau fibril formation inhibitors; 0.93% of 280,000 active; AID 1463; tau K18 P301L Alexa594 fluorescence, heparin fibrillization; Potency, µM (titrated, usually from 57.7 µM); note: nearly all actives have a fitted effect of over 55% in size
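Human tau K18 P301L (15 uM unlabeled, 0.24 uM Alexa 594-labeled) in 100 mM sodium acetate pH 7 with 20 uM heparin, 6 hr at 37 C. ThT 30 uM added, 1 hr ambient; Alexa 594 FP and total fluorescence read at 555/632 nm.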
Hits are given with their value; 0 = inactive; ? = inconclusive; - = not tested or not shown; [ ] = another dose, or the depositor's remark. Unless noted, calls come from the whole dose curve; as a rule, active = well fitted curve in the direction sought with a large enough effect; inconclusive = small, poorly fitted or top-dose-only effect, or another doubt; inactive = no such curve, though single readings can be large; an effect the other way counts as inactive or inconclusive.

SMILES	Tau fibril FP	TRb-SRC2 inh	TexasRed fluor	PNC assembly inh	Tau ThT inhib	Tau fluor cs
O=C(c1ccc(S(=O)(=O)c2ccc(F)cc2)c([N+](=O)[O-])c1)N1CCCCCC1	0	0	0	-119	0	0
COc1ccc(C2N=C(c3ccccc3)C(C)(C)N2O)cc1OC (stereo not given)	0	0	0	?	0	0
Cc1nnc(N(C)C(=O)Cc2ccc3c(c2)OCO3)s1	0	0	0	-100	0	0
CC(=O)c1ccc(NC(=O)c2ccc3c(c2)N(Cc2cccc(Cl)c2)C(=O)c2ccccc2S3=O)cc1 (stereo not given)	?	0	0	-	?	0
COc1cccc(=O)c2c(C)n(CC(=O)c3ccccc3)c(C)c12	0	0	0	-	14µM	?
CC(C)NC(=O)c1ccc(-n2c(-c3ccccc3)cc3c2CCCCC3)cc1	13µM	0	0	-	0	?
Cc1ccc(C(=O)N2CCSC2=S)cc1	0	0	0	-	?	0
COc1ccc2c(c1)Cc1sc(NC(C)=O)nc1-2	?	0	0	?	31.6µM	?
COc1ccc(C2CC(c3ccccc3)=NN2C(=O)CSc2ncn[nH]2)cc1 (stereo not given)	0	0	0	-	0	0
C=CCOC(=O)C1=C(C)N=C2SCCC(=O)N2C1c1ccc(OC(=O)c2ccco2)cc1 (stereo not given)	0	0	0	-127	0	0
CCOc1cccc(-c2nnc3n2N=C(c2cc(OC)ccc2OC)CS3)c1	?	0	0	-99	0	0
CN1CCN(C(=O)c2cc3sccc3n2CC(=O)c2ccccc2)CC1	0	0	0	0	0	0
COc1ccc(CCNC(=O)Cn2cnc3c(nnn3Cc3ccccc3F)c2=O)cc1OC	0	0	0	-119	0	0
O=C(Nc1cc(Cl)cc(Cl)c1)c1ccc(F)c(S(=O)(=O)NC2CCCCC2)c1	7.1µM	0	0	-	0	?
COc1ccc(C(=O)n2nnc3ccccc32)cc1Br	0	0	0	0	0	0
Clc1ccc(Nc2ncnc3ccc(Br)cc23)cc1	0	0	0	?	0	0
COC(=O)c1cccc(NC(=O)CCCOc2ccccc2)c1	0	0	0	?	0	0
Cc1cc(NC(=O)Cn2nc(C(F)(F)F)c3c2CCC3)no1	0	0	0	0	0	0
NC1=Nc2cccc3cccc1c23	0	0	0	-	?	0
COc1cc(/C=N/O)c(Br)cc1OCC(=O)Nc1ccccc1C	0	0	0	-84	0	0
CCOC(=O)CC1C(=O)NCCN1c1nc2c(C)cccn2c(=O)c1/C=C1\SC(=S)N(CC(C)C)C1=O (stereo not given)	0	0	0	-	10µM	0
Cc1ccc(NS(=O)(=O)c2cc3[nH]c(=O)c(=O)[nH]c3cc2C)cc1Cl	0	0	0	-	0	0
COc1ccc(N2CSC3=C(C#N)C(c4ccc(OC)c(OC)c4)CC(=O)N3C2)c(OC)c1 (stereo not given)	16µM	0	0	0	7.9µM	?
CCOC(=O)c1ccc(/C=C2/C=C(c3ccccc3)N(c3ccc(Cl)c(C(=O)O)c3)C2=O)cc1	0	0	0	0	16µM	0
COCCNC(=O)NC12CC3CC(CC(C3)C1)C2	0	0	0	-	0	0
COc1ccccc1NCCC(=O)OCC(=O)NC1CC1	0	?	3.55µM[quencher]	0	0	0
CC(=O)c1ccc(N2CCc3ccccc3C2)c([N+](=O)[O-])c1	0	0	0	-	?	0
CC(C)c1ccc(NC(=S)NN(c2ccccc2)c2ccccc2)cc1	0	0	0	-85	0	0
COC(=O)c1ccc(NC(=O)C2CCCN2S(=O)(=O)c2ccc(C)cc2)cc1 (stereo not given)	0	0	0	-119.3	0	0
Cc1ccccc1Cn1c(-c2cncs2)nc2ccccc21	0	0	0	?	0	0

Assay outcomes deposited in PubChem by National Center for Advancing Translational Sciences (NCATS).
